# Bioassay records from PubChem BioAssay.
# BoNT A protease = BoNT/A light chain protease inhibitors, primary screen, biochemical, flow cytometry, MLPCN library; AID 588499, 2011; inhibition, % at 10 µM; 360,000 tested, 0.17% active; multiplex microsphere protease substrate cleavage; Botulinum neurotoxin type A light chain protease (Clostridium botulinum A str. ATCC 3502); also: plate controls were buffer without enzyme for full effect and enzyme alone for no effect
# Autofluor counter = counter-screen for toxin protease inhibitors: compound fluorescence; fluorescence intensity (no concentration beside the values); AID 624483; compound autofluorescence counterscreen, microsphere flow cytometry; active compounds read high; 360,000 tested, 3.1% active; in the data active = fluorescence intensity above about 16000; inconclusive = no clear call, values can overlap the other calls
# SARS 3CLpro inh = SARS-CoV 3CLpro protease inhibitors, primary screen, biochemical, quenched FRET. Replicase polyprotein 1ab (Severe acute respiratory syndrome coronavirus), P0C6X7. recombinant SARS-CoV 3CLpro, quenched FRET peptide cleavage. inhibition, % at 6 µM. 290,000 tested, 0.14% active. AID 1706, 2009; in the data active = inhibition above about 12%
# Anthrax LF inh2 = Bacillus anthracis LF protease inhibitors, primary screen, biochemical, multiplex microsphere, MLPCN library; Lethal factor (Bacillus anthracis), P15917; multiplex microsphere protease cleavage assay; inhibition, % at 10 µM; 360,000 tested, 0.12% active; AID 588501, 2011; also: plate controls were buffer without enzyme for full effect and enzyme alone for no effect
# VHR inh abs = VHR1 phosphatase inhibitors, primary screen, biochemical, absorbance, uHTS; 290,000 tested, 0.52% active; inhibition, % at 13.3 µM; Dual specificity protein phosphatase 3 (Homo sapiens), P51452; recombinant VHR phosphatase, pNPP absorbance; in the data active = inhibition above about 50%
# BoNT F protease = BoNT/F light chain protease inhibitors, primary screen, biochemical, flow cytometry, MLPCN library. AID 588497, 2011. 360,000 tested, 0.22% active. Multiplex microsphere protease cleavage assay. inhibition, % at 10 µM; in the data active = inhibition above about 35%, passing the limit was not always enough; inconclusive = no clear call, values can overlap the other calls; also: plate controls were buffer without enzyme for full effect and enzyme alone for no effect
# The depositor's hits bear a star; ? = inconclusive; nt = no result given. Hits are enriched below; roughly 3.9% of the tested compounds scored in any of these assays. Rule as the data show it, unless noted: active = inhibition above about 30%; inconclusive = no clear call, values can overlap the other calls; inactive = below that.
SMILES,BoNT A protease,Autofluor counter,SARS 3CLpro inh,Anthrax LF inh2,VHR inh abs,BoNT F protease
CCc1c(C)nc2ncnn2c1NCCc1ccc(OC)c(OC)c1,4,18500*,-3,-1,16,4
O=C1COc2ccc(-c3csc(=Nc4ccc(OC(F)F)cc4)n3CC3CCCO3)cc2N1 (stereo not given),4,18135*,-1,-11,25,4
O=S(=O)(c1ccc(F)cc1)N1CCN(c2ccccn2)CC1,-2,4180,-7,4,15,-6
Cc1ccc(OCC(=O)N(Cc2ccco2)c2c(N)n(Cc3ccccc3)c(=O)[nH]c2=O)cc1C,0,3323,nt,4,nt,9
CN(C)C(=O)CSc1nnc(CCN)o1,-1,22720*,0,0,29,1
CSC1=N/C(=C\c2ccccc2)C(=O)N1C,3,21913*,-4,-11,27,3
CCN(CC)c1ccc(/C=N/c2sc3c(c2C#N)C2CCN3CC2)c(O)c1,18,22519*,5,14,-2,24
CCC(=O)N1CCc2cc(OC)c(OC)cc2C1COc1ccc(C(=O)OC)cc1 (stereo not given),-2,21370*,0,-1,-1,-3
CCCc1nc2cc(CC(=O)OC)ccc2o1,-3,24068*,2,0,20,-2
Cc1ccc(-c2c(C)n([O-])c3c([n+]2=O)CCCCC3)cc1,0,2127,1,-2,0,2
Cc1ccc(N(C)S(=O)(=O)c2ccc(C)cc2)cc1,-4,24242*,2,0,-10,-6
CC(=O)c1ccccc1N(C(=O)Cn1nnc2ccccc21)C(C(=O)NCC1CCCO1)c1ccc(N2CCOCC2)cc1 (stereo not given),-2,3309,5,-2,-1,-3
COc1ccc2c(c1)CCc1c(C(=O)NCc3ccco3)noc1-2,?,24173*,0,-4,10,-3
CCc1ccc(-c2nc(CN3CCCC(C(=O)NCCc4ccc(OC)c(OC)c4)C3)c(C)o2)cc1 (stereo not given),?,21829*,-1,-6,37,2
COc1ccc2c(=O)c(-c3ccccc3)coc2c1,-1,6027,3,2,21,-4
CC12CCC(C/C1=N/O)C2(C)CBr (stereo not given),0,5463,0,0,2,-2
Cc1cc(C)cc(N2CC(C(=O)OCC(=O)Nc3cc(C)on3)CC2=O)c1 (stereo not given),-1,3653,-1,8,-5,-9
CC(C(=O)NCCc1ccc(Cl)cc1)n1c(=O)c2cccn2c2cccnc21 (stereo not given),2,3859,-5,2,5,2
O=C(NCC(=O)N(c1cccnc1)C(C(=O)NC1CCCC1)c1ccccc1F)c1ccco1 (stereo not given),-2,3871,-4,-10,-4,8
O=C(CCCc1nc(-c2ccccc2)no1)NC1CCCCC1,1,5459,-2,4,-3,-4
O=C(Nc1ccccc1C(=O)N1CCOCC1)C1CCCO1 (stereo not given),5,19285*,-4,-4,-8,6
CCCc1cc(=O)oc2cc3oc(C)c(C)c3cc12,0,9739,1,-17,29,5
O=C(NCc1cccs1)c1ccccc1,-3,10577,1,-18,27,-8
CCOC(=O)CCc1c(C)c2ccc(OC(C)C(=O)OCC)c(C)c2oc1=O (stereo not given),2,20895*,5,0,-6,2
CSCC[C@@H](CO)NC(=O)[C@H]1O[C@@H](n2ccc(N)nc2=O)[C@H](O)[C@@H]1O,-1,5646,nt,1,nt,-1
SMILES,BoNT A protease,Autofluor counter,SARS 3CLpro inh,Anthrax LF inh2,VHR inh abs,BoNT F protease
CC(OC(=O)c1cccc(S(=O)(=O)N2CCCC2)c1)C(=O)c1ccccc1 (stereo not given),0,4361,3,-2,18,0
COc1ccccc1CN(Cc1cc2cc3c(cc2[nH]c1=O)OCCO3)Cc1nnnn1Cc1ccco1,0,23267*,0,-4,-3,-5
COc1ccc(S(=O)(=O)NCCSCc2ccccc2C)cc1Br,1,16146*,3,-2,17,0
Cc1c(NC(=O)COc2cccc(Br)c2)c(=O)n(-c2ccccc2)n1C,-1,2936,-1,10,14,2
COc1ccc(CC(=O)OCC(=O)NC(=O)NC(C)C)cc1,-2,23854*,-1,-3,-5,-5
CCOC(=O)C1CCN(S(=O)(=O)c2ccc(Cl)s2)CC1,0,5727,-6,4,-2,0
Cc1cc(C)cc(N=C2NC(=O)CS2)c1,1,4117,1,-11,59*,?
Cc1nc2cc(-c3ccccc3)nn2c(C)c1CCC(=O)N1CCN(c2ccccc2)CC1,-1,5145,-2,-2,-6,-5
Cc1ccccc1NC(=S)N(CCCN1CCOCC1)Cc1ccccn1,5,2551,-1,0,1,39*
O=C(Nc1ccccc1)c1ccc2nc(-c3ccco3)c(-c3ccco3)nc2c1,?,19000*,5,19,-21,24
CCCOC(=O)c1cc(-c2ccc(/C=C3/C(=O)N(C)C(=O)C(C#N)=C3C)o2)ccc1Cl,-2,22120*,9,0,nt,-2
COc1ccc(-c2cc(=O)n(-c3nc4ccccc4[nH]3)[nH]2)cc1,?,23993*,0,10,-5,2
Cc1ccccc1-n1c(-c2ccncc2)n[nH]c1=S,1,3878,nt,-2,-1,5
CN(C)CCNC(=O)c1ccc(Cl)s1,?,17028*,4,-1,20,-5
Cc1cccc(NC(=O)c2cc(=O)n(Cc3ccccc3)c(=O)[nH]2)c1,-1,2395,0,-2,8,-3
COc1ccc2oc(C(=O)Nc3nc(C)cs3)c(C)c2c1,1,3071,nt,-4,nt,3
CCn1c(-c2nonc2NC(=O)c2ccccc2)nc2ccccc21,0,20786*,-9,-1,14,1
Nc1nnnn1/N=C/c1ccccn1,5,21208*,-4,-7,-15,9
O=C(c1sc2ccccc2c1Cl)N(Cc1ccco1)C1CCS(=O)(=O)C1 (stereo not given),?,23946*,2,-3,25,-4
CC(C)(C)NS(=O)(=O)c1ccc(CCC(=O)Nc2ccc3c(c2)OCO3)cc1,0,7072,4,0,15,-8
Cc1ccc(NC2CCCN(C(=O)c3cc4ncccn4n3)C2)cc1C (stereo not given),0,6028,-3,1,-2,1
Cc1sc2c(c1C)C(c1ccc(C(C)(C)C)cc1)=NCC(=O)N2CC(=O)Nc1nccs1,-1,22414*,-3,-2,33,-3
COc1ccc(/C=N/n2cnnc2)cc1COc1ccccn1,-1,23503*,1,-1,31,-1
COc1cccc(/C=N/Nc2nc3ccccc3n3cnnc23)c1O,-1,2141,3,-1,16,-5
